# According to PubChem BioAssay (EPA / NIEHS):
# Records with an inconclusive call do not appear. The source made the active and inactive calls. The calls were made as follows: active = hit-call score of the fitted dose curve at least 0.9, where 1 is the maximum; inconclusive = response in the unintended direction; inactive = score below 0.9.
# What was measured:
# [1] = biological target: human Sirtuin 3 (SIRT3), SIRT3 (gene 23410) (UniProt Q9NTG7); experiment: NVS_ENZ_hSIRT3: NovaScreen (NVS) Enzymatic Assay for human Sirtuin 3 (SIRT3) (AID 2283222)
# Procedure, shortened: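 Cell-free enzyme assay with recombinant protein and fluorescent substrate, product separated by electrophoretic mobility shift; read 1 hour after dosing. Screened in duplicate at 25 uM, then singleton concentration-response up to 50 uM; loss of signal versus DMSO.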
# [2] = biological target: human Rho Associated Coiled-coil Containing Protein Kinase 1 (ROCK1), ROCK1 (gene 6093) (UniProt Q13464); experiment: NVS_ENZ_hROCK1: NovaScreen (NVS) Enzymatic Assay for human Rho Associated Coiled-coil Containing Protein Kinase 1 (ROCK1) (AID 2283214)
# Procedure, shortened: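 Compounds first run in duplicate at 25 uM against recombinant human ROCK1, then followed in concentration series. Kinase activity was read 1 h post-dosing by fluorescence with mobility-shift separation, as signal loss relative to DMSO.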
# [3] = biological target: human Protein Tyrosine Phosphatase Receptor Type B (PTPRB), PTPRB (gene 5787) (UniProt P23467); experiment: NVS_ENZ_hPTPRB: NovaScreen (NVS) Enzymatic Assay for human Protein Tyrosine Phosphatase Receptor Type B (PTPRB) (AID 2283211)
# Method: NVS_ENZ_hPTPRB is a biochemical, single-readout assay that uses extracted gene-proteins in a cell-free assay. Measurements were taken 1 hour after chemical dosing in a 384-well plate.NVS_ENZ_hPTPRB is one of one assay component(s) measured or calculated from the NVS_ENZ_hPTPRB assay. It is designed to make measurements of enzyme activity, a form of enzyme reporter, as detected with fluorescence intensity signals by Fluorescence and electrophoretic mobility shift technology.Data from the assay component NVS_ENZ_hPTPRB was analyzed into 1 assay endpoint. This assay endpoint, NVS_ENZ_hPTPRB, was analyzed in the positive analysis fitting direction relative to DMSO as the negative control and baseline of activity. Using a type of enzyme reporter, loss-of-signal activity can be used to understand changes in the enzymatic activity as they relate to the gene PTPRB. Furthermore, this assay endpoint can be referred to as a primary readout, because this assay has produced multiple assay endpoints where this one serves a enzymatic activity function. To generalize the intended target to other relatable targets, this assay endpoint is annotated to the phosphatase intended target family, where the subfamily is receptor tyrosine phosphatase.
# Binding assays used specific radioligands (tritiated, iodinated) with non-radioactive competitive displacement ligands in agonist or antagonist protocols (as indicated) and various reference compounds and inhibitors to titrate specific binding to receptors and transporters. Most enzyme assays (CYPs, kinases, phosphatases, proteases, HDACs) used recombinant protein and specific substrates (fluorescence mostly, some colorimetric and radioactive) and inhibitors, followed by a biochemical separation of substrate and product. All assays for the biochemical HTS were initially run in duplicate at a single concentration (10 uM for CYP450 assays and 25 uM for all others). […] Each assay was run with positive and negative controls, and concurrent controls on every plate. […]
# [4] = biological target: human Sirtuin 1 (SIRT1), SIRT1 (gene 23411) (UniProt Q96EB6); experiment: NVS_ENZ_hSIRT1: NovaScreen (NVS) Enzymatic Assay for human Sirtuin 1 (SIRT1) (AID 2283219)
# Procedure, shortened: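 Cell-free recombinant SIRT1 with a fluorescent substrate; substrate and product separated by electrophoretic mobility shift and read by fluorescence intensity, 1 h after dosing. Primary screen at 25 uM in duplicate; hits re-run in concentration-response up to 50 uM, relative to DMSO.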
# [5] = biological target: human Protein Tyrosine Phosphatase Receptor Type F (PTPRF), PTPRF (gene 5792) (UniProt P10586); experiment: NVS_ENZ_hPTPRF: NovaScreen (NVS) Enzymatic Assay for human Protein Tyrosine Phosphatase Receptor Type F (PTPRF) (AID 2283213)
# Procedure, shortened: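 Cell-free fluorescence enzyme assay with recombinant protein and substrate; product separated by electrophoretic mobility shift. Read 1 h after dosing, single 25 uM duplicate screen, then concentration-response up to 50 uM; loss of signal vs DMSO.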
# [6] = biological target: Tyrosine-protein phosphatase non-receptor type 14 (Homo sapiens) (UniProt Q15678); experiment: NVS_ENZ_hPTPN14: NovaScreen (NVS) Enzymatic Assay for human Protein Tyrosine Phosphatase Non-receptor Type 14 (PTPN14) (AID 2283206)
# Procedure, shortened: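 Fluorescent substrate turnover by recombinant human PTPN14 was measured 0.5 h after compound addition, with substrate and product separated by mobility shift. Single-point screening at 25 uM, then concentration-response up to 50 uM for chemicals meeting threshold (e.g., 30% inhibition).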
# [7] = biological target: human Sirtuin 2 (SIRT2), SIRT2 (gene 22933) (UniProt Q8IXJ6); experiment: NVS_ENZ_hSIRT2: NovaScreen (NVS) Enzymatic Assay for human Sirtuin 2 (SIRT2) (AID 2283217)
# Procedure, shortened: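 Single-point duplicate screen at 25 uM, then concentration-response (max 50 uM) for chemicals passing threshold. Enzyme activity of recombinant human SIRT2 measured after 1 hr by fluorescence with mobility-shift separation of product; DMSO baseline.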
# Sequence of human Protein Tyrosine Phosphatase Receptor Type B (PTPRB), PTPRB (gene 5787) (P23467 whole entry, looked up): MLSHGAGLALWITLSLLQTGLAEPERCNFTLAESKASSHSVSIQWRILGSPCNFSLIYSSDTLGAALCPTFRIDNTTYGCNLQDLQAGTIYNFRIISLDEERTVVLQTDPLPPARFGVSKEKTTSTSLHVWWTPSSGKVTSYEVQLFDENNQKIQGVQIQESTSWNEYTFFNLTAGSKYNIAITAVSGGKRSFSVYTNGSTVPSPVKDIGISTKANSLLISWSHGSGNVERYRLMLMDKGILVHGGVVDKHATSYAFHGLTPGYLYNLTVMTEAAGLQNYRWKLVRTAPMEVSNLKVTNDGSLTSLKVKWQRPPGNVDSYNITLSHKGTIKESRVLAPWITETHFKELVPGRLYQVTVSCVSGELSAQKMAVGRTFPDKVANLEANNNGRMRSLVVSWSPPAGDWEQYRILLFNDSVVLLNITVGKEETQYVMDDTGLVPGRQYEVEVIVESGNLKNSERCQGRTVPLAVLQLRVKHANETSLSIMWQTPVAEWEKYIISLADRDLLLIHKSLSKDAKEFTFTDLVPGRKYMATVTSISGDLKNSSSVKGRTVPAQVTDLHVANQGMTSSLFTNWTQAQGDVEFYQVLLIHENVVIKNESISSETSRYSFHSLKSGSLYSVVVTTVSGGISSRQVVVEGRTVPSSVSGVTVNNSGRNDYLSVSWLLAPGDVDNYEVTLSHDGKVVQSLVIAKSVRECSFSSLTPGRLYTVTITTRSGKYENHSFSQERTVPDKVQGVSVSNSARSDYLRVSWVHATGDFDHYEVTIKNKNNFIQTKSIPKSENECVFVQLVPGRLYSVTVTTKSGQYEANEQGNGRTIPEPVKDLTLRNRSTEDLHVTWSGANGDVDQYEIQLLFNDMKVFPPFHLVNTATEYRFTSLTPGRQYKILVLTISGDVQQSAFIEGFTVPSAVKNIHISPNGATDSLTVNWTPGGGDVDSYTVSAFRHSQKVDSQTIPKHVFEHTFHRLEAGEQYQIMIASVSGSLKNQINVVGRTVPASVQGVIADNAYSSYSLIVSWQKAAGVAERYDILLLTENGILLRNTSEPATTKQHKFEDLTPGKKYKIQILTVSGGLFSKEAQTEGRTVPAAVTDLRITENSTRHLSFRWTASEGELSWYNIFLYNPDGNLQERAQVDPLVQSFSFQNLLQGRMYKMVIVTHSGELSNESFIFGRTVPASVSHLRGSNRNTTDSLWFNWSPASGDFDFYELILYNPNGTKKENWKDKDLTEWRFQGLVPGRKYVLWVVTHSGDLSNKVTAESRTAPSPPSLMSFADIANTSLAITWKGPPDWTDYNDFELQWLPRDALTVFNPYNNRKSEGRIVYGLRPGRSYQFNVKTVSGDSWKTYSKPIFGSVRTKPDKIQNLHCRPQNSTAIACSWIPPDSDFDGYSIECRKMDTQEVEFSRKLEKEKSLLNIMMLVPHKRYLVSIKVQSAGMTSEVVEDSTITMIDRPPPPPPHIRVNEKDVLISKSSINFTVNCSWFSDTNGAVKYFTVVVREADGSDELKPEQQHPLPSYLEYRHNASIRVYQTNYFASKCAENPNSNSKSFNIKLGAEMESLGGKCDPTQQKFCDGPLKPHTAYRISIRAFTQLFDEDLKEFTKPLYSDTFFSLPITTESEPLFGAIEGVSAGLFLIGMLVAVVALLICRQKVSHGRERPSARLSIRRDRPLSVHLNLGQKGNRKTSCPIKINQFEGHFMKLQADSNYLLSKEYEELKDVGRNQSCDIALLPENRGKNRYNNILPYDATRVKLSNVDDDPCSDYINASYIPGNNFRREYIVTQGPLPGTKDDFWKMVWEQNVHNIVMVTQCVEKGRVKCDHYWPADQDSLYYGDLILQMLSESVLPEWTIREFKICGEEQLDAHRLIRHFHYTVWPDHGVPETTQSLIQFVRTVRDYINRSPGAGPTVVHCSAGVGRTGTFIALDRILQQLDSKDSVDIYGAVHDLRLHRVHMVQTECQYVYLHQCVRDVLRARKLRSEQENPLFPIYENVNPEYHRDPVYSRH
# Sequence of human Sirtuin 3 (SIRT3), SIRT3 (gene 23410) (Q9NTG7 whole entry, looked up): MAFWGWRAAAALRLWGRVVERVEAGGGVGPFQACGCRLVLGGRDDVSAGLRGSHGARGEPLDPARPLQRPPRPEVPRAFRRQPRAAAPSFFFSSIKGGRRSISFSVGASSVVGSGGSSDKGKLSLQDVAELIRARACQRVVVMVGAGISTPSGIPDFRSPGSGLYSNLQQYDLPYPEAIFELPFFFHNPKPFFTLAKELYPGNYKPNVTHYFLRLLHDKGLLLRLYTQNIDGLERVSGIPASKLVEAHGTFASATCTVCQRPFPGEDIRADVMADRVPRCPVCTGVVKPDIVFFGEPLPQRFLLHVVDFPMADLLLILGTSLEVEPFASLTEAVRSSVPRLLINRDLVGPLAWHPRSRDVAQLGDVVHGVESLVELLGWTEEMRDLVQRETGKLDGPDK
# Sequence of human Sirtuin 1 (SIRT1), SIRT1 (gene 23411) (Q96EB6 whole entry, looked up): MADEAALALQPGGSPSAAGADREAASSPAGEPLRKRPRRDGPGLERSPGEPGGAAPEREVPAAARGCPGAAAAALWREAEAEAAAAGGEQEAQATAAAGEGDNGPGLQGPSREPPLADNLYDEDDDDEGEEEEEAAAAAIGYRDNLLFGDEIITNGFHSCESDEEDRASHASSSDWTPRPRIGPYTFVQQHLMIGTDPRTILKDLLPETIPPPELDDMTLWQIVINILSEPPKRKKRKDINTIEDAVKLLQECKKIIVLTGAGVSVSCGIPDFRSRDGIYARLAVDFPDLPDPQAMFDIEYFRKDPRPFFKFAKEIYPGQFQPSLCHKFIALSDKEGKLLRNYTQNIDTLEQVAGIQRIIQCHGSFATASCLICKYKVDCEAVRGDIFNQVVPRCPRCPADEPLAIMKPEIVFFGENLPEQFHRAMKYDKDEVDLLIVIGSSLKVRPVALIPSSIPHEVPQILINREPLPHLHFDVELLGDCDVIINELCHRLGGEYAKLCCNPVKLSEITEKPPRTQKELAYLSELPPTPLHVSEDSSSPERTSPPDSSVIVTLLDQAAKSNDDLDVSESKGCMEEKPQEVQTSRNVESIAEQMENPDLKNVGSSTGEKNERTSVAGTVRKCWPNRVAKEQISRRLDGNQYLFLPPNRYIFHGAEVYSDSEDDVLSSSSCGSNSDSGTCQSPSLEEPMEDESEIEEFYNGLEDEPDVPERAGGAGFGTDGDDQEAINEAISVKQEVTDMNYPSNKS
# Sequence of human Sirtuin 2 (SIRT2), SIRT2 (gene 22933) (Q8IXJ6 whole entry, looked up): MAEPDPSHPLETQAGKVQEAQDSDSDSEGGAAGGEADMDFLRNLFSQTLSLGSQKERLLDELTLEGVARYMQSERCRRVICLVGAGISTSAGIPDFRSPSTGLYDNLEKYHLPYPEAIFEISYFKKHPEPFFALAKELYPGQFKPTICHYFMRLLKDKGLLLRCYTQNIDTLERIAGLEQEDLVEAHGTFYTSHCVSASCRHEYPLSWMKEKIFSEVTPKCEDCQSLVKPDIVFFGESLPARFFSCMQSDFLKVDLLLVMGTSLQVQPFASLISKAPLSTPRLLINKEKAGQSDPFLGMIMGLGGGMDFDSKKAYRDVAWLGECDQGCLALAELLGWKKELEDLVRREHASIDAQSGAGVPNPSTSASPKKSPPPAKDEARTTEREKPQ
# Sequence of human Rho Associated Coiled-coil Containing Protein Kinase 1 (ROCK1), ROCK1 (gene 6093) (Q13464 whole entry, looked up): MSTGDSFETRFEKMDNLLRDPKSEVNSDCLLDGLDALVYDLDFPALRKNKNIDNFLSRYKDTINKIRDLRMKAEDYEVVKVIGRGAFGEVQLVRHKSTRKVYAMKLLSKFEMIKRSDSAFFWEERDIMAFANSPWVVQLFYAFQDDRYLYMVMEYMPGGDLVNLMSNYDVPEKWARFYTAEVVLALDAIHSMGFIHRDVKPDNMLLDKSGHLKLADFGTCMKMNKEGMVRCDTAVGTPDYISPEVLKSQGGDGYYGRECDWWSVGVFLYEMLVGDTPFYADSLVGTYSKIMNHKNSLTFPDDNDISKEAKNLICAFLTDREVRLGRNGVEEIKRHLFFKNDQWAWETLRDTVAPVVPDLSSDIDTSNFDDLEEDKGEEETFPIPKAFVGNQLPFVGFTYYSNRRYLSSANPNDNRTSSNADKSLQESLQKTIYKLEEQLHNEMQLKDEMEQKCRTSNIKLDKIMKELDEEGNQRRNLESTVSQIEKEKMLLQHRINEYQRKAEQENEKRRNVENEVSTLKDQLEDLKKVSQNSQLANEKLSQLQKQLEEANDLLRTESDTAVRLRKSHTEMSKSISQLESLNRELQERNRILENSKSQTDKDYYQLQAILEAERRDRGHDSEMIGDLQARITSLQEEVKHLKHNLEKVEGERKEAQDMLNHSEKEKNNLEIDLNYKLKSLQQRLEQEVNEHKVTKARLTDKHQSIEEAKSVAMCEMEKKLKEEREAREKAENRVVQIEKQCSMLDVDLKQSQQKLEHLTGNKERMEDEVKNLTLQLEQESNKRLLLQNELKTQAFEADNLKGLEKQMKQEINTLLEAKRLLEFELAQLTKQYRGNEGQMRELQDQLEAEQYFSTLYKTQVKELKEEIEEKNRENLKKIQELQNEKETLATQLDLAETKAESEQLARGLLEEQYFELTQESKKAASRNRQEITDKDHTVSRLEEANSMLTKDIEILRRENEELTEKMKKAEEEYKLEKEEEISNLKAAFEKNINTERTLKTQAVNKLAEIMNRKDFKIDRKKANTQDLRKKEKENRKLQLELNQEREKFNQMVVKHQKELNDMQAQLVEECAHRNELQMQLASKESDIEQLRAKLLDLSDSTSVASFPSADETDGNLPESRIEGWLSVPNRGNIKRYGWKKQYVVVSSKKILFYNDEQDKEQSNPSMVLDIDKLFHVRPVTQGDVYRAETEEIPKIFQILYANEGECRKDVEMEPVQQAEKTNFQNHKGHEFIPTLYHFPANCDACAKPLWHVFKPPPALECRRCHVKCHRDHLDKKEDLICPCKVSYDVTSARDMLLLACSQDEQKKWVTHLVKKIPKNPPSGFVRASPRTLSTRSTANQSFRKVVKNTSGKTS
smiles,measurement,setting,value
Cc1oc2c(NC(=O)c3c(Cl)cccc3Cl)cccc2c1C(C)(C)O,outcome,[1],inactive
OCCO,outcome,[2],inactive
O=C(Nc1ccc(Cl)cc1)Nc1ccc(Cl)c(Cl)c1,outcome,[1],inactive
CCCCCCCCCC(=O)O,outcome,[3],inactive
same,outcome,[4],inactive
Clc1cc(Cl)c2c(c1)N=C1CCCCCN1C2,outcome,[3],inactive
same,outcome,[5],inactive
CC/C(=C(/CC)c1ccc(O)cc1)c1ccc(O)cc1,outcome,[6],inactive
same,outcome,[3],inactive
Cc1occc1C(=O)Nc1ccc(C(=O)N2CCC(F)(F)/C(=C\C(=O)N3CCC(N4CCCCC4)CC3)c3ccccc32)cc1,outcome,[1],inactive
O=c1c(-c2ccc(O)cc2)coc2cc(O)cc(O)c12,outcome,[4],inactive
CCCCCCCCN(C)CCCCCCCC,outcome,[7],inactive
O=C1O[C@H]([C@@H](O)CO)C(O)=C1O,outcome,[1],inactive
CC(C)(C)c1csc(-c2cc3cc(OCc4ccccc4CC(=O)O)ccc3o2)n1,outcome,[7],inactive
